These results are taken from PubChem BioAssay (NCATS).

Results filed as inconclusive are left out. A number with no mark means an inactive call. The source made the active and inactive calls. Unless noted, the call rests on the fitted dose curve.

Assay [1] can be described thus: qHTS for Inhibitors of the Functional Ribonucleoprotein Complex (vRNP) of Lassa (LASV) Arenavirus: LASV Primary Screen - GLuc reporter signal (AID 1347082; calls by dose curve; tested in HEK293 reporter line; further: nearly all actives have a fitted effect of over 60% in size; on activity change, negative = inhibition: series mostly up to about 57 µM). On the technique in general: In qHTS, concentration-response curves come from the screen itself.
Assay [2] is described as follows: qHTS for Inhibitors of the Functional Ribonucleoprotein Complex (vRNP) of Lassa (LASV) Arenavirus: Viability assay - alamar blue signal for LASV Primary Screen (AID 1347083; calls by dose curve; tested in HEK293 reporter line; further: nearly all actives have a fitted effect of over 80% in size; on activity change, negative = reduced viability: series mostly up to about 57 µM).
Assay [3] can be described thus: qHTS for Inhibitors of the Functional Ribonucleoprotein Complex (vRNP) of Lymphocytic Choriomeningitis Arenaviruses (LCMV): Viability assay - alamar blue signal for LCMV Primary Screen (AID 1347085; calls by dose curve; tested in HEK293 reporter line; further: nearly all actives have a fitted effect of over 80% in size; on activity change, negative = lower viability: series mostly up to about 57 µM).
Assay [4] addresses Nucleoprotein (Lymphocytic choriomeningitis virus (strain Armstrong)) (UniProt P09992). As to the kind of experiment: qHTS for Inhibitors of the Functional Ribonucleoprotein Complex (vRNP) of Lymphocytic Choriomeningitis Arenaviruses (LCMV): LCMV Primary Screen - GLuc reporter signal (AID 1347086). Further: nearly all actives have a fitted effect of over 70% in size. On activity change, negative = inhibition: series mostly up to about 57 µM.
On the % scale 0 is the no-effect control and ±100 the full control effect; potency means the concentration at half of the fitted maximal effect.

Sequence of Nucleoprotein (Lymphocytic choriomeningitis virus (strain Armstrong)) (P09992 whole entry, looked up): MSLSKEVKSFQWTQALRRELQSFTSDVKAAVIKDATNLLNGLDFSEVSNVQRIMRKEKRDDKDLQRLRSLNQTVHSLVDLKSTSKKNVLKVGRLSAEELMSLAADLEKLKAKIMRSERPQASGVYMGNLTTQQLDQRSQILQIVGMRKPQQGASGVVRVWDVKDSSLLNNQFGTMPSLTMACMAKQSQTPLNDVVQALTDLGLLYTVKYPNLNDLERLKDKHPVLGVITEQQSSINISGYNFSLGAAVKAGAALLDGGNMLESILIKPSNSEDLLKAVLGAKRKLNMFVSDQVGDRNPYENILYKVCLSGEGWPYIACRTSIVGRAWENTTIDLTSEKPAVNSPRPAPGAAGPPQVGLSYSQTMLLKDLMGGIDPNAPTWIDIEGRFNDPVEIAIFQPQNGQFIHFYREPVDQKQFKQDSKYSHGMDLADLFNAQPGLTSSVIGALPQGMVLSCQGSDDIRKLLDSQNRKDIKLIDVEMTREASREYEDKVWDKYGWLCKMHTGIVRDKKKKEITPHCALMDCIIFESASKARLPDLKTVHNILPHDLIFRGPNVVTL

As for `CC(C)(O)Cc1ccccc1`, the Potency result in assay [1], in assay [2], in assay [3] and in assay [4] was “inactive” in each case.

On to `O=C(/C=C/c1ccccc1)OCCc1ccccc1`, for which the Potency result in assay [1], in assay [2], in assay [3] and in assay [4] was “inactive” each time.

In the case of `Cn1c(=O)c(-c2ccccc2)c(O)c2ccccc21`, the Potency result in assay [1], in assay [2], in assay [3] and in assay [4] was “inactive” throughout.

As for `CCCCC[C@H](O)/C=C/C=C/C/C=C\CCCC(=O)O`, the activity change, negative = inhibition in assay [1] was -30.5% [at 0.757 µM]; in assay [4] it was 8.09% [at 0.757 µM]. The activity change, negative = reduced viability in assay [2] is -19.5% [at 0.757 µM]. Also, the activity change, negative = lower viability in assay [3] is 9.71% [at 0.757 µM].

Consider `Nc1nc(=O)n([C@H]2CSC(CO)O2)cc1F` (stereo not given in full), for which the Potency result in assay [1], in assay [2], in assay [3] and in assay [4] was “inactive” in each case.

With `O=c1ccc2cc3ccoc3cc2o1`, the Potency entry in assay [1], in assay [2], in assay [3] and in assay [4] was “inactive” throughout.

`COC(C)(C)[C@@H](O)COc1c2ccoc2cc2oc(=O)ccc12`: the Potency entry in assay [1], in assay [2], in assay [3] and in assay [4] was “inactive” in each case.

`CC(C)c1onc(-c2c(Cl)cccc2Cl)c1COc1ccc(C=Cc2cccc(C(=O)O)c2)c(Cl)c1`: the Potency result in assay [1], in assay [2], in assay [3] and in assay [4] was “inactive” in each case.

For `CC1=CC[C@H](CC=O)C1(C)C`, the Potency result in assay [1], in assay [2], in assay [3] and in assay [4] was “inactive” each time.

With `O=C1C=CC[C@H](/C=C/C[C@@H](O)C[C@H](O)CCc2ccccc2)O1`, the Potency result in assay [1], in assay [2], in assay [3] and in assay [4] was “inactive” throughout.

For the molecule `N[C@@H](CCCCNC(=O)CCCC[C@@H]1SC[C@H]2NC(=O)N[C@H]12)C(=O)O`, the Potency result in assay [1], in assay [2], in assay [3] and in assay [4] was “inactive” in each case.

For the molecule `CCCCOC(=O)C(C)OC(=O)CCC` (stereo not given), the Potency entry in assay [1], in assay [2], in assay [3] and in assay [4] was “inactive” throughout.

With `CC1(C)CCC[C@@](C)([C@H]2CC[C@]3(C)[C@@H]2[C@H](O)C[C@@H]2[C@@]4(C)CC[C@H](O)C(C)(C)[C@@H]4CC[C@]23C)O1`, the Potency result in assay [1], in assay [2], in assay [3] and in assay [4] was “inactive” throughout.

As for `COC(=O)[C@@]1(C)CC[C@]2(C)CC[C@@]3(C)C(=CC(=O)C4[C@@]5(C)CC[C@H](O)C(C)(C)[C@@H]5CC[C@]43C)[C@H]2C1` (stereo not given in full), the Potency entry in assay [1], in assay [2], in assay [3] and in assay [4] was “inactive” throughout.

`CCOC(=O)c1cc(=O)[nH]c2ccccc12`: the Potency result in assay [1], in assay [2], in assay [3] and in assay [4] was “inactive” each time.

Turning to `C#C[C@]1(O)CC[C@@H]2[C@@H]3CCC4=CC(=O)CC[C@@H]4[C@H]3CC[C@@]21CC`, the Potency entry in assay [1], in assay [2], in assay [3] and in assay [4] was “inactive” each time.

For `O=C1C=C(c2ccccc2)CO1`, the Potency result in assay [1], in assay [2], in assay [3] and in assay [4] was “inactive” throughout.

In the case of `ON=Cc1ccnc2ccccc12`, the Potency result in assay [1], in assay [2], in assay [3] and in assay [4] was “inactive” in each case.

For the molecule `COc1cc(C)c(C(=O)Oc2cc(C)c(C(=O)O)c(O)c2C)c(O)c1C`, the Potency entry in assay [1], in assay [2], in assay [3] and in assay [4] was “inactive” each time.

With `C=C[C@@]1(C)CC(=O)[C@]2(O)[C@@]3(C)[C@@H](O)CCC(C)(C)[C@@H]3[C@H](OC(C)=O)[C@H](O)[C@@]2(C)O1`, the Potency entry in assay [1], in assay [2], in assay [3] and in assay [4] was “inactive” in each case.

Regarding `O=C(OCC1OC(Oc2ccc(O)cc2)C(O)C(O)C1O)c1ccccc1` (stereo not given), the Potency entry in assay [1], in assay [2], in assay [3] and in assay [4] was “inactive” each time.

As to `O=C(Nc1cc2cc[nH]c2cn1)c1ccccc1`, the Potency entry in assay [1], in assay [2], in assay [3] and in assay [4] was “inactive” in each case.

In the case of `COC(=O)c1ccc2c(c1O)C(=O)c1ccccc1C2=O`, the Potency entry in assay [1], in assay [2], in assay [3] and in assay [4] was “inactive” in each case.

With `COc1c2c(nc3occc13)C(CC=C(C)C)(OC)C(O)CC2` (stereo not given), the Potency result in assay [1], in assay [2], in assay [3] and in assay [4] was “inactive” throughout.

As to `CC1=CC2OC3CC4OC(=O)C=CC=CC(=O)OCCC(C)C(O)C(=O)OCC2(CC1O)C4(C)C31CO1` (stereo not given), the Potency result in assay [1], in assay [2], in assay [3] and in assay [4] was “inactive” each time.

Consider `CNC(=O)c1cccc(-c2ccc3c(N4CCOC[C@H]4C)nc(N4CCOC[C@H]4C)nc3n2)c1`, for which the Potency in assay [1] was 137 nM (active); in assay [2] it was 137 nM (active); in assay [3], 153 nM (active); in assay [4], 137 nM (active).

Take `C[C@]12CC[C@H](O)CC1=CCC1C2CC[C@@]2(C)C1C[C@@H](O)[C@@H]2O` (stereo not given in full): the Potency result in assay [1], in assay [2], in assay [3] and in assay [4] was “inactive” in each case.

On to `CC(=O)OCC=C(C)C`, for which the Potency entry in assay [1], in assay [2], in assay [3] and in assay [4] was “inactive” throughout.

As for `COc1ccc2c3c([nH]c2c1)C(C)NCC3` (stereo not given), the Potency entry in assay [1], in assay [2], in assay [3] and in assay [4] was “inactive” throughout.

Consider `C[C@H]1[C@H](C)CC[C@]2(C)CC[C@]3(C)C(=CC(=O)C4[C@@]5(C)CC[C@H](O)C(C)(C)C5CC[C@]43C)[C@H]12` (stereo not given in full), for which the Potency result in assay [1], in assay [2], in assay [3] and in assay [4] was “inactive” in each case.
